# In the library only some 10% were active in any assay of this set; here they are far more common.
# 3T3 cytotox: kills NIH 3T3 cells. NIH 3T3 viability, CellTiter-Glo ATP luminescence, 48-72 h. Potency, µM (doses to about 96.7 µM), for the others: at the highest dose activity change, negative = cytotoxicity, actives largely listed as inhibitors. 4.3% of 94,000 active. AID 1345082; further: nearly all actives have a fitted effect of over 55% in size
#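 Cells were seeded at 400 per well, treated with pin-transferred compound, and kept 48 or 72 hr at 37 °C before CellTiter-Glo addition and luminescence imaging of cellular ATP.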
# hNpr1 antagonist: human Npr1 receptor antagonism; P16066; HEK293 hNpr1 GloSensor cGMP, ANP-stimulated luminescence; Potency, µM (top dose mostly 46.3 µM), for the others: at the top dose activity change, negative = inhibition, usual class: inhibitors; 1.6% of 76,000 active; AID 1347048; calls by dose curve; further: nearly all actives have a fitted effect of over 60% in size
#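 Compound pre-incubated 30 min at room temperature on GloSensor-loaded HEK293 cells stably carrying hNpr1 and the pGS-40F cGMP biosensor. Stimulation uses hNppA at 0.1 nM final; luminescence is taken at baseline and 20 min post-agonist.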
# Luciferase inh: Photinus pyralis luciferase inhibition; purified P. pyralis luciferase, luminescence, biochemical; P08659; 2.5% of 76,000 active; Potency, µM (titrated, usually from 115 µM), usual class: inhibitors; further: nearly all actives have a fitted effect of over 65% in size
#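 FLuc 10nM, D-luciferin 10uM, ATP 10uM, Mg acetate 10mM, Tris acetate pH 7.5, Tween/BSA; cpd qHTS; enzyme added last; CCD luminescence.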
# HEK293 tox: cytotoxic compounds in HEK 293 cells; HEK 293 viability, ATP luminescence (CellTiter-Glo), 48-72 h; Potency, µM (top dose mostly 115 µM), for inactives: at the top dose activity change, negative = cytotoxicity, most hits filed as inhibitors; 6.6% of 94,000 active; further: nearly all actives have a fitted effect of over 60% in size
#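 Read-out: CellTiter-Glo ATP luminescence. Cells: HEK 293, 250 cells/well. Exposure: 48 or 72 hr, 37 degree Celsius.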
# GPT2 inh: GPT2 alanine aminotransferase inhibition. Q8TD30. Recombinant GPT2, coupled pyruvate oxidase/HRP Amplex Red fluorescence. Potency, µM (titrated, usually from 57.7 µM), for the others: top-dose activity change, negative = inhibition, usual class: inhibitors. 0.25% of 100,000 active; further: nearly all actives have a fitted effect of over 60% in size
# Target sequence (Q8TD30 whole entry, looked up): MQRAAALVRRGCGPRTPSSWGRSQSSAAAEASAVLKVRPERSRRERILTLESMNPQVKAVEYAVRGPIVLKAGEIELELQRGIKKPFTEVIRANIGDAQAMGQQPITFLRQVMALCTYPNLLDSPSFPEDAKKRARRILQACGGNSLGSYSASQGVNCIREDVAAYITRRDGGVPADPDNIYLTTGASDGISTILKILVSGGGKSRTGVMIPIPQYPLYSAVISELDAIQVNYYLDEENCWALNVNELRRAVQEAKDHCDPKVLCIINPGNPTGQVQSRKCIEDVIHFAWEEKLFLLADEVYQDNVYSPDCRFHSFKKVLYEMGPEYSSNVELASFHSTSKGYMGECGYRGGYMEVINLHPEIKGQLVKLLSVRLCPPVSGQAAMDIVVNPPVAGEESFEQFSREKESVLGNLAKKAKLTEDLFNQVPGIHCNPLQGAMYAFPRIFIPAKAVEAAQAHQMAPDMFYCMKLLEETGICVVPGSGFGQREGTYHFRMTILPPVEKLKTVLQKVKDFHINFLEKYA
#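 Fluorescence of coupled pyruvate oxidase/HRP/Amplex Red system (50uM Amplex, 30 min, dark) reports pyruvate formed by GPT2. Enzyme reaction: 10ng/uL GPT2, 2mM L-alanine, 250uM a-KG, 30 min room temperature, pH 7.5; 50uM AOA control.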
# * marks the source's active call; other numbers are inactive results; i = inactive; ? = inconclusive; . = not tested or not shown; ! = not confirmed by another sample; [ ] = dose if it differs, or a comment. Unless noted, the call rests on the fitted dose curve; in most records, active means well fitted curve in the direction sought with a large enough effect; inconclusive means small, poorly fitted or top-dose-only effect, or another doubt; inactive means no such curve, though single readings can be large; an effect the other way counts as inactive or inconclusive. On the % scale 0 is the no-effect control and ±100 the full control effect; potency means the concentration at half of the fitted maximal effect.
SMILES,3T3 cytotox,hNpr1 antagonist,Luciferase inh,HEK293 tox,GPT2 inh
CN(C)CCOCC1(C)COc2ccc(C(=O)Nc3cccc(Cl)c3)cc2N1 (configuration not stated),45µM*,-13%[70.6 µM],45µM*,63µM*,-16%[88.5 µM]
c1ccc2ncc(CNC[C@H]3Cn4c(-c5ccc6c(c5)OCCO6)cnc4CO3)cc2c1,?,35µM*,?,50µM*,?
COc1ccc(-c2cc(-c3cccc(CO)c3)cn3cncc23)cc1,56µM*,-20%[70.6 µM],i,79µM*,i
COc1ncccc1CN1CC[C@@H]2OCC(=O)N(Cc3ccccc3)[C@H]2CC1,100µM*,-30%[70.6 µM],i,112µM*,-7%[88.5 µM]
O=C(O)c1ccnc(-c2ccnc(N3CCCOC(CN4CCCC4)C3)n2)c1 (configuration not stated),2%,1%,i,2%,-4%
CCC1=C(C(=O)OC)C(c2ccccc2Cl)N2C(CC(=O)NCc3ccco3)=CSC2=N1 (configuration not stated),-26%,?,i,?,4%
O=C(c1ccc2[nH]ccc2c1)N1CCC(N2C(=O)C3(CCCCC3)C2c2ccncc2)CC1 (configuration not stated),-15%,5%,i,?,?
COc1cccc(-c2ccc(CN3CCCC(NC(=O)C(C)(C)C)C3)cc2)c1 (configuration not stated),?,.,.,50µM*,-32%
Cc1nn(-c2ccccc2)c2c1C(C(C)C)N(C1CCCN(C(=O)c3ccccc3F)C1)C2=O (configuration not stated),?,.,.,35µM*,.
COc1ccc(C(=O)N2C[C@@H]3C[C@H](C2)c2ccc(NC(=O)Nc4cccc(C#N)c4)c(=O)n2C3)cc1,?,-2%,25µM*,?,i
COc1ccc(C(=O)N2CCC(n3cc(-c4nc(-c5ccccc5)no4)nn3)CC2)c(C)c1,?,?,i,?,5%
O=C(NC1CCCCC1)c1ccc2oc(-c3ccncc3)nc2c1,-10%[138 µM],.,.,?,0%[88.5 µM]
O=C(NC1CCN(c2ccc3nnc(-c4ccccc4)n3n2)CC1)c1ccccc1F,-24%,.,.,?,.
COc1ccc(C(=O)N[C@@H]2CN(C(=O)Nc3ccc(F)cc3)CCC[C@H]2O)cc1,100µM*,-15%[70.6 µM],?,?,-3%[88.5 µM]
CC(C(O)/C=C/C(C)(C)O)C1CCC2(C)C3C(=O)C=C4C(CCC(O)C4(C)C)C3(C)CCC12C (configuration not stated),.,.,.,.,i
C[S+](=O)([O-])Nc1cccc(Nc2cnc3ccc(-c4ccccc4)nn23)c1,?,-3%[70.6 µM],?,?,?
Cn1ccc2c(C(=O)NCCC(N)=O)nc(-c3ccccc3C(F)(F)F)cc21,?,4%[70.6 µM],i,?,-4%[88.5 µM]
Cc1csc(NC(=O)[C@@H]2C[C@H](c3cccc(C(F)(F)F)c3)N(Cc3cnn(C)c3)C2)n1,28µM*,-13%,i,?,-18%
CC(C)N1C[C@H](O)C[C@H]1c1nnc2n1CCN(C(=O)CCCc1c[nH]c3ccccc13)C2,-16%,-1%,i,0%,-2%
COCCN(Cc1nccs1)C(=O)c1cnc(-c2ccccn2)[nH]c1=O,?,3%,i,40µM*,i
CC(C)CNC(=O)c1cccc2c1CCN2C(=O)c1ccc(F)cc1,-20%,-3%,i,?,1%
COC(=O)N1CCCC1C(=O)N1CCCC(c2nc3ncccc3[nH]2)C1 (configuration not stated),-4%,.,.,-6%,-12%
COc1ccc(Nc2ccnc(N3CCCC(C(=O)NCc4cccc(F)c4)C3)n2)cc1 (configuration not stated),16µM*,.,.,13µM*,2%
O=C(NCc1cccc(C(F)(F)F)c1)c1ccc2nnc(C3CCCC3)n2c1,?,.,.,45µM*,-4%
COc1ccccc1-c1ccc(CN2CCCCC2C(=O)NC2CCCC2)cc1 (configuration not stated),?,.,.,35µM*!,.
